# KCNQ2 pot: potentiators of rat KCNQ2 potassium channel | Potassium voltage-gated channel subfamily KQT member 2 (Rattus norvegicus), O88943 | CHO-K1 KCNQ2, FluxOR thallium flux fluorescence; stronger effect = higher value | B-score at 10 µM | hit rate 0.54% among 310,000 | AID 2239, 2010;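 active = fluorescence ratio B-score at least 3 SD of library B-scores, with initial fluorescence B-score within 3 of them, cut at about 5.3 in these data; same plate scores as AID 2156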;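 note: B-score of peak minus minimum over baseline fluorescence ratio after K+ and Tl+ stimulus; positive B-score means potentiation of KCNQ2 with more thallium influx and brighter signal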
# KCNQ2 inh: rat KCNQ2 potassium channel inhibitors, primary screen, cell-based, CHO-K1, FluxOR thallium flux, B-score; Potassium voltage-gated channel subfamily KQT member 2 (Rattus norvegicus), O88943; 20 min; stronger effect = lower value; B-score at 10 µM; hit rate 1.1% among 310,000;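 active = fluorescence ratio B-score at most minus 3 library SDs, with starting brightness B-score within 2 library SDs, cut at about -5.5 in these data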
# Kir21 confirm: mouse Kir2.1 channel blockers, retest, confirmation, cell-based, FluxOR thallium flux, duplicate | shares compounds with KCNQ2 pot | hit rate 41% among 2,300 | AID 2032, 2009 | Kir2.1-expressing cells, FluxOR thallium flux fluorescence; stronger effect = lower value | Tl flux remaining, % of negative control (stronger effect = lower value), % at 10 µM;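 active = Primary-screen hit whose thallium flux fell at least 3 control SD below untreated wells in both duplicates, with normal baseline fluorescence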;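 note: 0% = blank wells without stimulus and 100% = stimulated no-compound controls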
# HEK293 ctr: alters thallium flux in parental HEK293 cells, Kir2.1 counter-screen; shares compounds with KCNQ2 pot; FluxOR thallium flux fluorescence; 0% = unstimulated blank wells; FluxOR signal as % of negative control (100 = no effect), % at 10 µM; hit rate 19% among 2,300; AID 2105;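 active = dye signal at least 3 control SD above or below untreated wells in both duplicates, raw fluorescence within 3, either direction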;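 note: percent is based on the flux ratio of peak minus minimum fluorescence over baseline F0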
# CHO-K1 Tl ctr: nonspecific thallium flux increase in parental CHO-K1, confirmation, counter-screen for KCNQ2 potentiator project, cell-based, FluxOR thallium flux, duplicate | parental CHO-K1 cells, FluxOR thallium flux fluorescence; zero = vehicle mean+3SD, 100% = vehicle-minus-blank window | shares compounds with KCNQ2 pot | activity increase over 3SD of controls, % at 10 µM | hit rate 43% among 1,200 | AID 2282, 2010;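 active = signal rise of at least 3 SD above the untreated control mean, in both duplicate wells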;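 note: counter screen of KCNQ2 potentiator hits so any rise reflects channel-independent effects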
# KCNQ1 sel pot: human KCNQ1 channel potentiation off-target, confirmation, selectivity assay for KCNQ2 potentiator project, cell-based, CHO, FluxOR thallium flux. shares compounds with KCNQ2 pot. CHO KCNQ1 stable, FluxOR thallium flux fluorescence; beyond 3SD, as % of vehicle-control signal. activation over 3SD threshold, % at 10 µM. hit rate 28% among 1,200;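 active = fluorescence ratio rise of at least 3 SD of vehicle wells above their mean, in both replicate wells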;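 note: 0% = vehicle mean plus 3 SD and 100% = vehicle minus unstimulated blank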
# KCNQ2 pot confirm: rat KCNQ2 channel potentiators, confirmation, cell-based, CHO, FluxOR thallium flux, duplicate; shares compounds with KCNQ2 pot; CHO-KCNQ2 cells, FluxOR thallium flux fluorescence; potentiation, less the hit threshold, % at 10 µM; AID 2287, 2010; hit rate 68% among 1,200;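 active = fluorescence ratio rising 3 SD or more over the vehicle control mean in both replicates, plus primary screen hit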;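 note: peak minus minimum thallium fluorescence divided by baseline after K/Tl stimulus; 0% = vehicle mean plus 3 SD and 100% = vehicle minus unstimulated blank difference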
# Kir21 spec: mouse Kir2.1 channel activation off-target, confirmation, selectivity assay for KCNQ2 potentiator project, cell-based, HEK293, FluxOR thallium flux | activity over 3SD threshold, % at 10 µM | HEK293 Kir2.1, FluxOR thallium flux fluorescence | hit rate 2% among 1,200 | shares compounds with KCNQ2 pot;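 active = fluorescence ratio rise of at least 3 SD above the vehicle-control mean, seen in both replicates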;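 note: 0% = vehicle mean plus 3 SD and 100% = vehicle minus no-stimulus blank window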
# KCNQ2 W236L pot: potentiators of retigabine-insensitive KCNQ2 W236L, mechanism study for KCNQ2 potentiator project, cell-based, rat KCNQ2 W236L, CHO, automated patch clamp; shares compounds with KCNQ2 pot; automated patch clamp current; current increase over 3SD of negative controls (%), stronger effect = higher value, % at 25 µM; hit rate 10% among 940; AID 2558, 2010;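 active = current increase at least 3 SD of the untreated controls above them in both duplicate recordings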
# Target sequence (O88943 whole entry W236L, looked up): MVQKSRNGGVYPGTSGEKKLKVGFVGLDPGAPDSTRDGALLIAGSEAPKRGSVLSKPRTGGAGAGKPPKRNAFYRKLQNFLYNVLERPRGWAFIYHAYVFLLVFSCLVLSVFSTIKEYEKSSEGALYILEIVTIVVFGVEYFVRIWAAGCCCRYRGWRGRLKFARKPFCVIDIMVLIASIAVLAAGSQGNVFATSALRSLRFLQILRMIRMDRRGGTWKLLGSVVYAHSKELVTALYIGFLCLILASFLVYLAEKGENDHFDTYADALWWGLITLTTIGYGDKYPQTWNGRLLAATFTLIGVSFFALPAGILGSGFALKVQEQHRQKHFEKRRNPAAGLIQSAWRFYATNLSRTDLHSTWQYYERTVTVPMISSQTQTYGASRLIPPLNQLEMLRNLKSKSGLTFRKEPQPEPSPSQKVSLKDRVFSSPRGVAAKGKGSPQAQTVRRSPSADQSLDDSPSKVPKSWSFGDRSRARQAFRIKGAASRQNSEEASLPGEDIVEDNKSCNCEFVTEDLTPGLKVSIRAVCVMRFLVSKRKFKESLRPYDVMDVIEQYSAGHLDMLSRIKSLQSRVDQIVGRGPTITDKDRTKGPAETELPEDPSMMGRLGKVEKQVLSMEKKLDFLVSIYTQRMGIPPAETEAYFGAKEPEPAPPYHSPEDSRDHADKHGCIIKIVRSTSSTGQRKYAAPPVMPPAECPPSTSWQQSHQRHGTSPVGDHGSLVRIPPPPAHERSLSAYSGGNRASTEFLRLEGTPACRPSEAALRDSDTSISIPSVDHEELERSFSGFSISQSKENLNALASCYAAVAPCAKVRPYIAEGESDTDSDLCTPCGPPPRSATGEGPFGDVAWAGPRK
# The depositor's hits bear a star; i = inactive; x = no result given. Compounds with a hit are over-represented: about 1.6% of the library has one in this group of screens.
SMILES,KCNQ2 pot,KCNQ2 inh,Kir21 confirm,HEK293 ctr,others
CCC1CCC(c2nnc(-c3ccc([N+](=O)[O-])cc3)o2)CC1 (stereo not given),x,i,x,x,
Cc1ccc(NC(=O)CN2CCC(NC(=O)Cc3ccccc3)CC2)c(C)c1,x,i,x,x,
CCCCCCNc1nc(-c2ccc(OC)cc2)c(CCC(=O)O)s1,x,i,x,x,
Cc1oc(S(=O)(=O)N2CCCCC2)cc1NC(=O)Nc1ccc(F)cc1,1.5,i,x,x,
O=C(N/N=C/C1C(c2ccccc2)C1(Cl)Cl)c1cccc(Br)c1 (stereo not given),x,i,x,x,
CC(C)c1ccc(-n2c(-c3ccccc3)c[n+]3c2CCc2ccccc2-3)cc1,-7.4,-7.4*,20%*,i,
O=C(COc1ccc2ccccc2c1)NNC(=O)C(=O)Nc1ccccc1,12*,i,i,i,CHO-K1 Tl ctr=-5;KCNQ1 sel pot=-7;KCNQ2 pot confirm=-10;Kir21 spec=-38;KCNQ2 W236L pot=i
COc1ccc2ccccc2c1CNCc1ccc(C)cc1,x,i,22%*,i,
OCCNCc1c(OCc2ccc(Cl)cc2)ccc2ccccc12,0.51,i,37%*,i,
CCC(C)(C)NC(=O)C(c1ccc(F)cc1)N(Cc1cccs1)C(=O)c1cnccn1 (stereo not given),0.01,i,x,x,
CC(=O)/C(C#N)=C1\NC(=O)C(Cc2ccc(C)c(C)c2)S1 (stereo not given),7.2*,i,i,i,CHO-K1 Tl ctr=3.5*;KCNQ1 sel pot=-20;KCNQ2 pot confirm=-86;Kir21 spec=-29
O=c1nc2n(c3ccc([N+](=O)[O-])cc13)CCCCC2,x,i,x,x,
COc1ccc(NC(=O)CSCC(=O)Nc2cc(Cl)ccc2N2CCCC2)cc1,7.1*,i,i,i,CHO-K1 Tl ctr=-7;KCNQ1 sel pot=66*;KCNQ2 pot confirm=6.3*;Kir21 spec=-44;KCNQ2 W236L pot=i
CCN(CC(=O)Nc1cc(Cl)ccc1C)C(=O)COc1cccc2c1OC(C)(C)C2,0.02,i,x,x,
O=C(N/N=C/c1cccnc1)c1cc(Br)ccc1O,x,i,x,x,
O=C(CN(Cc1ccccc1)S(=O)(=O)c1ccc(F)cc1)NCCC1=CCCCC1,x,i,x,x,
CN(CC(=O)Nc1ccc(F)cc1)C(=O)COC(=O)COc1ccc(C#N)cc1,1,i,x,x,
N#CC1(NC(=O)CN2CCc3ccccc3C2)CCCC1,x,i,x,x,
COc1ccccc1CCNCc1ccc(OC)c(OCc2ccccc2)c1,x,i,i,i,
CCC(C(=O)NCCCN(CC)Cc1ccccc1)n1nc(C)c2sc3ccccc3c2c1=O (stereo not given),x,i,47%*,64%*,
COc1cc(SC)ccc1C(=O)NCCNC(=O)c1nonc1N,2.9,i,x,x,
COc1ccc(CC(=O)NNC(=O)c2ccc(NC(C)=O)cc2)cc1,0.3,i,x,x,
O=C(NNC(=O)c1csc(N2CCOCC2)n1)c1cccnc1,1,i,x,x,
Cc1ccc(COc2ccsc2C(=O)NNC(N)=S)cc1,x,i,x,x,
CCc1cccc(NC(=O)C2CCCN2C(=O)Nc2ccc(C)cc2)c1 (stereo not given),1.1,i,x,x,
SMILES,KCNQ2 pot,KCNQ2 inh,Kir21 confirm,HEK293 ctr,others
O=C(NC(=S)Nc1cccc(NC(=S)NC(=O)c2ccco2)n1)c1ccco1,x,i,x,x,
Cc1ccc(OCC(O)CNCc2ccc(F)cc2)cc1 (stereo not given),0.29,i,27%*,i,
CCN(CC)C(=O)CCSc1nnc(-c2ccco2)o1,x,i,x,x,
COc1ccc(-c2cc(C(=O)N3CCCCC3)c3ccccc3n2)cc1,x,i,x,x,
O=c1c(O)c(-c2cccs2)oc2ccccc12,13*,i,i,i,CHO-K1 Tl ctr=9.6*;KCNQ1 sel pot=-33;KCNQ2 pot confirm=66*;Kir21 spec=-36;KCNQ2 W236L pot=i
CN(CC(=O)NCCc1ccc(F)cc1)Cc1ccc(Br)cc1,-5.7,-5.7*,58%*,i,
OCCN1CCN(CCCN2c3ccccc3Sc3ccc(C(F)(F)F)cc32)CC1,x,i,30%*,i,
CCC(C)n1c(SCC(=O)NC2CCCC2)nc2ccccc2c1=O (stereo not given),x,i,x,x,
CCCOC(=O)c1ccc(Oc2c(-c3ccc(OCC)cc3O)n[nH]c2C)cc1,x,i,x,x,
CCc1ccccc1NC(=O)C1CCN(S(=O)(=O)c2ccc3c(c2)N(C(C)=O)CCO3)CC1,x,i,x,x,
O=C(NC1CC2CCCC(C1)N2C(=O)Nc1ccc(F)cc1)c1ccccc1 (stereo not given),x,i,x,x,
COc1cccc2sc(Nc3nnc(-c4ccccc4Cl)o3)nc12,21*,i,i,379%*,CHO-K1 Tl ctr=-5;KCNQ1 sel pot=-6;KCNQ2 pot confirm=38*;Kir21 spec=-21;KCNQ2 W236L pot=i
Clc1cccc(CSc2nccn2-c2ccccc2)c1,x,i,64%*,i,
Cc1ccc(Cn2ncc3c(N4CCN(Cc5ccc(Cl)cc5)CC4)ncnc32)cc1,x,i,x,x,
COc1cc(OC)c(OC)cc1CCC(C)NC(=O)Cc1ccccc1 (stereo not given),0.09,i,x,x,
Cc1ccc(NC(=O)C2CC3CCC2C3)c(Br)c1 (stereo not given),14*,i,i,i,CHO-K1 Tl ctr=17*;KCNQ1 sel pot=-17;KCNQ2 pot confirm=32*;Kir21 spec=-41;KCNQ2 W236L pot=i
CC(OC(=O)c1cccc(-n2cnnn2)c1)C(=O)Nc1cccc(Cl)c1 (stereo not given),1.2,i,i,i,
Cc1ccc(C(=O)Nc2cccc(C(F)(F)F)c2)cc1NC(=O)c1csc(-c2ccncc2)n1,x,i,x,x,
CCOC(=O)c1sc2ncnc(NCc3ccco3)c2c1C,14*,i,i,238%*,CHO-K1 Tl ctr=23*;KCNQ1 sel pot=-29;KCNQ2 pot confirm=47*;Kir21 spec=-31;KCNQ2 W236L pot=i
CC(NC(=O)c1ccc(Br)cc1)c1ccc2c(c1)CCCC2 (stereo not given),7.6*,i,i,i,CHO-K1 Tl ctr=43*;KCNQ1 sel pot=-2;KCNQ2 pot confirm=40*;Kir21 spec=-29;KCNQ2 W236L pot=i
CC1=CC(C)(C)n2c(O)c(N=NC(N)=S)c3c(C)ccc1c32,0.15,i,x,x,
CC1CCN(CCCNC(=O)CCNC(=O)Cn2cnc3ccccc3c2=O)CC1,x,i,x,x,
O=C(O)CCc1nc2cc(C(F)(F)F)ccc2n(Cc2ccccc2)c1=O,0.94,i,x,x,
CC(=O)c1ccc(NC(=O)COC(=O)c2ccccc2Nc2ccccc2)cc1,x,i,x,x,
COCCN1C(=O)C(=O)/C(=C(/O)c2ccc(S(=O)(=O)N3CCCCC3)cc2)C1c1ccc(OC)cc1 (stereo not given),x,i,x,x,
